This passage reports growth results from PubChem BioAssay (NCI).

SMILES strings stand for the structures. Values joined by “and” are separate entries in the source; they are usually repeats but may differ in a detail not shown here. Equal values may be shown once. Compounds without any hit were thinned out: in the full panel of roughly 83,000, 20% have a hit.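 The endpoint reported here, percent growth, reads 100 for growth as untreated, 0 for no net growth and -100 for all cells dead.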 Active and inactive are the calls of the source. Rule for the calls: active = growth percent below 10; inactive = the rest.

Assay in all cases: NCI-60 one-dose screen, 48 h (100 = growth as untreated, 0 = no growth, -100 = all killed)
Conditions in all cases: 10 µM unless noted

For assay [1], the system named is SR leukemia.
In assay [2] the test system is RPMI-8226 leukemia.
Assay [3] relates to OVCAR-8 ovarian.
In assay [4] the test system is OVCAR-5 ovarian.
The test system of assay [5] is OVCAR-4 ovarian.
The test system of assay [6] is SK-OV-3 ovarian.
The subject of assay [7] is IGROV1 ovarian.
Assay [8] has as its system OVCAR-3 ovarian.
Assay [9] has as its system HS 578T breast.
Assay [10] concerns NCI/ADR-RES ovarian.

With `O=c1c2c([nH]c3ccccc13)CCCC2`, the growth was 87.9% (inactive) and 10.9% (inactive) in [1]; 87.2% (inactive) and 38.6% (inactive) in assay [2]; 99.8% (inactive) and 40.5% (inactive) in assay [3]; 91.3% (inactive) and 78.2% (inactive) in assay [4]; 100% (inactive) and 68.5% (inactive) in assay [5]; 104% (inactive) and 44.2% (inactive) in assay [6]. Further, the growth in assay [7] was 111% (inactive) and 44.1% (inactive); in assay [8], 118% (inactive) and -8.45% (active); in [9] it was 98.2% (inactive) and 72.4% (inactive); in assay [10] it was 104% (inactive) and 22.2% (inactive).
Take `CC[C@@H]1NC(=O)[C@H]([C@H](O)[C@H](C)C/C=C/c2ccc(CN3C(=O)C(C)=C(C)C3=O)cc2)N(C)C(=O)[C@H](C(C)C)N(C)C(=O)[C@H](CC(C)C)N(C)C(=O)[C@H](CC(C)C)N(C)C(=O)[C@@H](C)NC(=O)[C@H](C)NC(=O)[C@H](CC(C)C)N(C)C(=O)[C@H](C(C)C)NC(=O)[C@H](CC(C)C)N(C)C(=O)CN(C)C1=O`: the growth in [1] is 46.9% (inactive); in assay [2] it was 53.3% (inactive); in assay [3], 78.5% (inactive); in assay [4], 75.9% (inactive); in [5], 74.4% (inactive); in assay [6], 83.4% (inactive). Besides, the growth is 68.6% (inactive) in [7], 76.7% (inactive) in [8], 83.9% (inactive) in assay [9] and 76.5% (inactive) in assay [10].
Consider `COc1ccc2c(O)c(/C=C3\N=Nc4nc(C)ccc43)oc2c1CC1CCNCC1`, for which the growth is -27.5% (active) in assay [1]; 96.7% (inactive) in [2]; 68.4% (inactive) in assay [3]; 65% (inactive) in assay [4]; 74.2% (inactive) in assay [5]; 80.8% (inactive) in [6]. Besides, the growth in assay [7] was 60.8% (inactive); in [8], 83.8% (inactive); in assay [9], 57.9% (inactive); in assay [10], 104% (inactive).
On to `O=C1C=C(Nc2ccccc2)c2ncccc2C1=O`, for which the growth in assay [1] is -28.2% (active); in [2], -40.7% (active); in [3], -92.7% (active); in [4] it was -90.3% (active); in assay [5], -95.2% (active); in assay [6] it was -91.1% (active). The growth is -66.7% (active) in assay [7], -74.6% (active) in assay [8], -8.31% (active) in assay [9] and -24.8% (active) in assay [10].
As for `CC(=O)c1c(C)nc(SCC(=O)Nc2ccc(Cl)cc2)n1-c1ccc(Cl)cc1`, the growth in [1] is 90.6% (inactive); in assay [2] it was 71.1% (inactive); in [3], 89.3% (inactive); in assay [4], 99.1% (inactive); in [5], 102% (inactive); in assay [6], 85.9% (inactive). For the same compound, the growth is 97.9% (inactive) in [7], 99.4% (inactive) in [8], 79.4% (inactive) in [9] and 89.2% (inactive) in [10].
On to `CCN(CC)CCOc1ccccc1C`, for which the growth was 111% (inactive) in assay [1]; 103% (inactive) in assay [2]; 102% (inactive) in assay [3]; 97.2% (inactive) in [4]; 111% (inactive) in assay [5]; 103% (inactive) in [6]. The growth in assay [7] is 109% (inactive); in assay [8], 117% (inactive); in assay [9], 119% (inactive); in assay [10] it was 124% (inactive).
With `Nc1ncnc2c1C(c1ccc([N+](=O)[O-])cc1)c1sc3c(F)cccc3c1O2` (stereo not given), the growth in assay [1] was 94.3% (inactive); in assay [2] it was 103% (inactive); in assay [3], 102% (inactive); in assay [4], 85.9% (inactive); in assay [5] it was 99.8% (inactive); in assay [6], 109% (inactive). For the same compound, the growth in assay [7] is 85.6% (inactive); in assay [8], 110% (inactive); in assay [9] it was 89.2% (inactive); in assay [10], 101% (inactive).
Consider `Nc1[nH]nc(Nc2ccccc2)c1-c1nc2ccccc2s1`, for which the growth in assay [1] is 13.6% (inactive); in [2], 24% (inactive); in assay [3], 38.4% (inactive); in assay [4], 34.5% (inactive); in assay [5], 29.5% (inactive); in [6] it was 48.8% (inactive). Besides, the growth in assay [7] is 28.5% (inactive); in [8], 25.3% (inactive); in [9] it was 47.2% (inactive); in [10], 30% (inactive).
For `COC(=O)/C=C1/SC(N2N=C(c3cccs3)CC2c2ccc(F)cc2)=NC1=O` (stereo not given), the growth in [1] is 7.77% (active); in assay [2], -24.2% (active); in assay [3], 44.1% (inactive); in [4], 79.1% (inactive); in assay [5], 84.8% (inactive); in assay [6] it was 89.2% (inactive). Further, the growth was 32.3% (inactive) in assay [7], 11.5% (inactive) in assay [8], 84.6% (inactive) in [9] and 51.9% (inactive) in assay [10].
As to `Nc1nc(N)c2c(n1)NC(c1cccc(Nc3ccnc4cc(C(F)(F)F)ccc34)c1)CC(c1ccc(F)cc1)=N2` (stereo not given), the growth in assay [1] is -7.72% (active); in [2], 3.03% (active); in assay [3], 63.1% (inactive); in assay [4] it was 108% (inactive); in assay [5], 57.9% (inactive); in assay [6], 63.1% (inactive). Also, the growth in assay [7] was 50.5% (inactive); in assay [8], 26.4% (inactive); in [9], 42.1% (inactive); in assay [10], 70.7% (inactive).
In the case of `O/N=C(/c1ccccc1)c1ccc2c3c(cccc13)CC2`, the growth in assay [1] is 67% (inactive) and 66.6% (inactive); in [2], 75.2% (inactive) and 70.4% (inactive); in [3], 87.7% (inactive); in [4], 97.7% (inactive) and 95.4% (inactive); in assay [5], 83.9% (inactive) and 77.1% (inactive); in assay [6] it was 99.3% (inactive) and 97.4% (inactive). Further, the growth in [7] was 97.8% (inactive) and 98% (inactive); in assay [8] it was 99.4% (inactive) and 93.3% (inactive); in assay [9], 94.4% (inactive) and 90.2% (inactive); in assay [10], 92.8% (inactive) and 88.6% (inactive).
With `CCCCCCCCCCCCC[C@H](O)C[C@H](O)[C@H](C)N`, the growth in assay [1] is -35.7% [1.25 µM] (active); in assay [2], 33.2% [1.25 µM] (inactive); in assay [3], 89.7% [1.25 µM] (inactive); in [4] it was 86.1% [1.25 µM] (inactive); in assay [5], 123% [1.25 µM] (inactive); in assay [6], 125% [1.25 µM] (inactive). Besides, the growth was 133% [1.25 µM] (inactive) in assay [7], 103% [1.25 µM] (inactive) in assay [8], 117% [1.25 µM] (inactive) in assay [9] and 85.9% [1.25 µM] (inactive) in assay [10].
